# Test results from publication PMC7819943, “Rice protein-binding microarrays: a tool to detect cis-acting elements near promoter regions in rice”.
# In all, about 39,000 sequences were measured (“fluorescence intensity (a.u.)”: median about 4,300, highest 2% from about 39,000 on). What follows is part of a selection rich in the highest values, with near analogues and random picks from the rest.
# Target: T1, OsSMF1 (Oryza sativa, UniProt Q6ZLB0 1-436)
# T1 sequence: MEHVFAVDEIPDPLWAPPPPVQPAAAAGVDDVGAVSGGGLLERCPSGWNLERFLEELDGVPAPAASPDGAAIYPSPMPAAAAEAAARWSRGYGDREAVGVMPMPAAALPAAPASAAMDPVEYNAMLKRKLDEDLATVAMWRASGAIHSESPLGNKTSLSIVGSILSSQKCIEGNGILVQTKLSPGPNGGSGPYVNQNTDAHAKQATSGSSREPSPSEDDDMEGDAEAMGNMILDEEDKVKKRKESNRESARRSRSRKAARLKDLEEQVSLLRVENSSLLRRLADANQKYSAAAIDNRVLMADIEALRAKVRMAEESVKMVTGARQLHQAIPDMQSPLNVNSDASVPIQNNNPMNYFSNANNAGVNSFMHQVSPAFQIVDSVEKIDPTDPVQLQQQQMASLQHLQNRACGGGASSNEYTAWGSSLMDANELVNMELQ
# Assay: protein-binding microarray (RPBM); PBS, 2% BSA, 51.3 ng/ul salmon testes DNA, 50 uM zinc acetate, 200 nM TF, 25 C, 1 h; high values mean tight binding
# Details: protein: recombinant; tags: N-terminal polyhistidine and DsRed monomer fusion (pET32a); chain copies: 2; label: CyDye5-dUTP incorporated in the synthesized complementary strand; 3' TTTTT single-stranded linker to array surface; dsDNA, one strand shown
# Method in brief: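 Binding signal is reported as fluorescence intensity per feature (arbitrary units) from an Axon 4000B scanner. Incubation used 200 nM of each Ni–NTA-purified, N-terminally polyhistidine- and DsRed-fused transcription factor from E. coli BL21-CodonPlus on a double-stranded custom Agilent array for 1 h at 25 °C, with 50 µM zinc acetate in the buffer, followed by washing.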
row,Sequence,binding signal
1,AAACATAACAATATTTTCAACATAAAACAAATAATGTTATCGGAGTCACCTAGTGCAG,3530 fluorescence intensity (a.u.)
2,TGACAGGTTGATGTGATGGAAAAGGACTGAAGGTTGGATCCGGAGTCACCTAGTGCAG,42400 fluorescence intensity (a.u.)
3,CGCAGCACGCACGCACGCAGACACGCCCACGCGTTGCGGCCGGAGTCACCTAGTGCAG,3550 fluorescence intensity (a.u.)
4,AGTAAAAGGAGCCACGTAGGCGCCACGTCATCCAAAACCACGGAGTCACCTAGTGCAG,47600 fluorescence intensity (a.u.)
5,GCGCGCCGTCGTGGCGCTGGCGGCCACCACGGTGGTCACCCGGAGTCACCTAGTGCAG,4120 fluorescence intensity (a.u.)
6,ACCTAAACGAGCCAACACGCACGCTCATCGCATCTTTGCGCGGAGTCACCTAGTGCAG,3810 fluorescence intensity (a.u.)
7,CTCCGCCGCTGGCCGCCTTGCCTGCTTGAGAGGAGGAGAGCGGAGTCACCTAGTGCAG,26800 fluorescence intensity (a.u.)
8,TCTCCACTTCAGAGACGGTCCCACCTGTCATCCGCTCATACGGAGTCACCTAGTGCAG,4680 fluorescence intensity (a.u.)
9,TTCTTTGGTGGGTGCCACGTAGGAGAAACCCAGCAGGAGTCGGAGTCACCTAGTGCAG,12000 fluorescence intensity (a.u.)
10,CGGTGATCCCATACTTGGCACGTACACGTGCCCTCTTGATCGGAGTCACCTAGTGCAG,6030 fluorescence intensity (a.u.)
11,CCCAAGGAGGATGAGGTGGAGGTGGGAGTGCGCATTGAGGCGGAGTCACCTAGTGCAG,4880 fluorescence intensity (a.u.)
12,GGGCGGAGCTGGTGCGGAGGGTGGCGTGGCAGCTCGAGGACGGAGTCACCTAGTGCAG,5260 fluorescence intensity (a.u.)
13,GGGCTCCCAGTATAGCTTAGGTTGATTTAATTATGGTTAACGGAGTCACCTAGTGCAG,49500 fluorescence intensity (a.u.)
14,TACTTTAAGTACATGTATTAGTCAGCTGATATATACCTCACGGAGTCACCTAGTGCAG,4310 fluorescence intensity (a.u.)
15,CTCCTCTCCGATGAAGACCTGCCACCGGTCTGAACCATCTCGGAGTCACCTAGTGCAG,64300 fluorescence intensity (a.u.)
16,AAAATTTATTCATCCATCGTCATAATTTTAATTATATGCACGGAGTCACCTAGTGCAG,4150 fluorescence intensity (a.u.)
17,GTGGTACACGCATGCTGACTAATTAAGACCGACAGAATCCCGGAGTCACCTAGTGCAG,3390 fluorescence intensity (a.u.)
18,ACAGGTAGCTCCATATCTTGTTCATATTGACATACACAATCGGAGTCACCTAGTGCAG,31500 fluorescence intensity (a.u.)
19,AATCGTGTCCATGGTCTCCACCTCACGGGAGATTCTCCGCCGGAGTCACCTAGTGCAG,3830 fluorescence intensity (a.u.)
20,GCGTGTGCATCTGCCATGTAATCCAAAATATAGCCATGAACGGAGTCACCTAGTGCAG,3660 fluorescence intensity (a.u.)
21,GGGCAGCGCTAACCCAAAGCTCCTGCGATTCCAAACCGACCGGAGTCACCTAGTGCAG,64800 fluorescence intensity (a.u.)
22,CATCATGTCCTATCTGAACTGTTACAACCACGACGTAGTACGGAGTCACCTAGTGCAG,3320 fluorescence intensity (a.u.)

row,Sequence,binding signal
1,CTATATTAATTAATGAATTAGCAATTGGATGTACCAATTTCGGAGTCACCTAGTGCAG,41000 fluorescence intensity (a.u.)
2,ATGTGACTGAAAAGTTGTGTGTGTATGACAGGTTGATGTGCGGAGTCACCTAGTGCAG,3800 fluorescence intensity (a.u.)
3,ACCATGGTCTAACCTACGTGGCATGCCACGTGTGCGTGTGCGGAGTCACCTAGTGCAG,56000 fluorescence intensity (a.u.)
4,GACAGATGTGCTGAGTGCTGACGTGGTTAAACTAACCTCGCGGAGTCACCTAGTGCAG,16100 fluorescence intensity (a.u.)
5,AGATAATCCATAATAATAATTAGCTTAATAATCTAAATCACGGAGTCACCTAGTGCAG,27300 fluorescence intensity (a.u.)
6,GCAAAAGCATCTTGGAGGAGATACAGTCAGCTGGCAATCCCGGAGTCACCTAGTGCAG,4160 fluorescence intensity (a.u.)
7,GCATGGCGCCGCCATCTCGGATTCGCCGTAGTGTCTCCGCCGGAGTCACCTAGTGCAG,35300 fluorescence intensity (a.u.)
8,ACTGGCTTCAATTTATCTATAGCTAATCTAATAGCTAATTCGGAGTCACCTAGTGCAG,33900 fluorescence intensity (a.u.)
9,CTGCCCAACAAAGTCCAGAAACTTCACGACATTCAATTGCCGGAGTCACCTAGTGCAG,22600 fluorescence intensity (a.u.)
10,AGCCTCTTCCATCTCGAGCCAGCTCATATTGATTATCCAACGGAGTCACCTAGTGCAG,4850 fluorescence intensity (a.u.)
11,ATTGATCACTCGGACGTCACCAAACGATCGATAAACTCGTCGGAGTCACCTAGTGCAG,5630 fluorescence intensity (a.u.)
12,TACCTCTTCAGTACAGCTGCAGCTGCTGACTGCTCACTACCGGAGTCACCTAGTGCAG,4340 fluorescence intensity (a.u.)
13,AGCTTCGGTTTTCTTACTCAGCACAACGGGGTGGTGGCGCCGGAGTCACCTAGTGCAG,5360 fluorescence intensity (a.u.)
14,CCGCGCCACCTCATGCCGTGACGTGCAGATCCCCTCCTCCCGGAGTCACCTAGTGCAG,7890 fluorescence intensity (a.u.)
15,ATCAAAATGGCAACAAAAGGGAGTCCAAAGTGAAAATTTTCGGAGTCACCTAGTGCAG,36100 fluorescence intensity (a.u.)
16,TTCTTCCTATATAAGCACAACACACGTCCTTACTTGTGTGCGGAGTCACCTAGTGCAG,5410 fluorescence intensity (a.u.)
17,CTTAATTAATTATACACACAAACATTCCCTCCAATGCATGCGGAGTCACCTAGTGCAG,3760 fluorescence intensity (a.u.)
18,CGGGAGAGAGGATCGGGAGAGATAGGGTTAGGGTTAGGGTCGGAGTCACCTAGTGCAG,3320 fluorescence intensity (a.u.)
19,GGTTGAGTGACGCGCTATTTCTGGTATTGCGTATGAAGGGCGGAGTCACCTAGTGCAG,3520 fluorescence intensity (a.u.)
20,CAAACAAGCCACGTAGATGCCACGTCATCCAAAACCGCCTCGGAGTCACCTAGTGCAG,29600 fluorescence intensity (a.u.)
21,GCAGAGGCGGCGAGGCTCGGCTTCTTCTCGAACGGCGCCGCGGAGTCACCTAGTGCAG,27600 fluorescence intensity (a.u.)
